Data on four compounds can be found in PubChem BioAssay.

Inconclusive results are not listed. The source made the active and inactive calls.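 The calls were made as follows, unless noted: active = GFP signal, as percent of the solvent control, above the screen mean plus 3 SD, about 149; inconclusive = no reading because the compound's own fluorescence upset strain identification; inactive = the rest.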

The nature of test [1]: rapamycin-like changes in RPL19A-GFP expression – cell-based, S. cerevisiae, multiplex flow cytometry, primary screen (AID 1862; in the data active = percent of DMSO control GFP below about 86%;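 also: lower values mimic rapamycin by blocking the RPL19A rise seen in DMSO cells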). The following applies: S. cerevisiae RPL19A-GFP strain, flow cytometry fluorescence, 3 h; at 10 µM; stronger effect = lower value.
Test [2] in a line: TOR pathway GLN3 branch reporter MEP2-GFP changes – S. cerevisiae, multiplex flow cytometry, primary screen (AID 1867;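 active = GFP response, as percent of the DMSO control, above the screen-wide mean plus 3 SD, about 139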;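 also: median GFP channel fluorescence of barcode-gated MEP2-GFP cells measured by flow cytometry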). The settings on record: S. cerevisiae MEP2-GFP strain, 3 h, at 10 µM, stronger effect = higher value, 100% means same as DMSO wells.
The nature of test [3]: TOR pathway RTG branch CIT2 reporter changes – S. cerevisiae, GFP fusion, multiplex flow cytometry, primary screen (AID 1870;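 active = percent response above a set limit, the screen-wide mean plus 3 SD, cut at about 130% in these data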;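 also: barcoded CIT2-GFP strain pooled with four other GFP strains with rapamycin as positive control; median GFP fluorescence per well over plate mean of DMSO wells so 100% = DMSO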). The settings on record: S. cerevisiae CIT2-GFP expression, 3 h, at 10 µM, stronger effect = higher value.
Test [4] in a line: TOR pathway LAP4-GFP level changes – S. cerevisiae, multiplex flow cytometry, primary screen (AID 1873). The settings on record: S. cerevisiae LAP4-GFP expression, 3 h, at 10 µM, stronger effect = higher value.
Test [5] is described as follows: yeast AGP1-GFP level changes, GLN3 branch – cell-based, multiplex flow cytometry, S. cerevisiae, primary screen (AID 1887;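 active = GFP signal above the screen-wide mean plus 3 SD, that is over about 124.5% of the solvent control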;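 also: AGP1-GFP fusion strain of S. cerevisiae within a five-strain barcoded multiplex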). The following applies: 3 h, at 10 µM, stronger effect = higher value.
Test [6] is described as follows: reduced mouse 2C T cell binding to pMHC/ICAM-1 vesicles – MLPCN validation set, flow cytometry, LFA-1/ICAM-1 modulator project, pilot screen (AID 2523;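 active = response below a set limit, under 55% cells CD8-positive and vesicle-bound, and CD8 cells' 90th-percentile brightness under 279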;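 as to vesicle binding response: mean PE anti-B7-1 fluorescence of CD8+ cells relative to row control; 100% = QL9-loaded vesicles with DMSO vehicle in the same plate row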). The following applies: 2C mouse CD8+ T cells, at 7 µM, stronger effect = lower value; double positive events: measured here: CD8+/vesicle+ event percentage.
The target of test [7] is Integrin beta-1 (Homo sapiens) + Integrin alpha-4 (Homo sapiens) (UniProt P13612+P05556). Nature of the test: alpha4beta1 integrin LIBS antibody binding reduction – U937 cells, HUTS-21 mAb, flow cytometry, validation set, VLA-4 allosteric modulator project, pilot screen (AID 2674;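 active = inhibition above 50%, about 3 SD of the validation set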;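 also: antibody binding induced by the VLA-4 ligand LDV present at three times its Kd; 0% = LDV ligand with antibody and no compound and 100% = antibody without LDV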). The following applies: HUTS-21 LIBS mAb binding, at 6.7 µM, stronger effect = higher value, binding induced by LDV ligand.

Test [8] in a line: calorie-restriction mimetic ROS inhibitors, yeast – validation compound set, pilot screen (AID 2706;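 active = superoxide response below 65% of plate, a cut near 3 SD across the whole screen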;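 also: yeast exposed to compound for one week at 30 degrees C before staining; 100% = mean of all compound wells on the same plate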). The following applies: S. cerevisiae aging, superoxide DHE fluorescence; at 10 µM; stronger effect = lower value.
Test [9] concerns the target Beta-adrenergic receptor kinase 1 (Homo sapiens) (UniProt P25098). Briefly: GRK2 binders displacing RNA aptamer, biochemical, validation, human GRK2, bead flow cytometry (AID 488806;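 active = aptamer binding inhibition above 30%, about 3 SD of noise from non-fluorescent compounds; inactive = inhibition at or below 30%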). The settings on record: bead-bound GRK2, FAM-aptamer displacement, at 10 µM, stronger effect = higher value.
The target of test [10] is Beta-2 adrenergic receptor (Homo sapiens) (UniProt P07550). Briefly: agonist-induced loss of surface beta2AR – cell-based, FAP fluorogen, flow cytometry, validation set, pilot screen (AID 504459;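 active = percent response above 42, roughly 3 SD of non-fluorescent test compounds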;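 also: agonist-driven loss of surface beta2AR via internalization measured by FAP dye flow cytometry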). The following applies: Am2.2-beta2AR cells, at 10 µM, stronger effect = higher value.
In test [11] the target is AP-2 complex subunit beta (Homo sapiens) (UniProt P63010). Briefly: beta-arrestin/AP2 interaction blockers – biochemical, validation set, GST-AP2 beads, flow cytometry, pilot screen (AID 504541;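 active = inhibition above 54%, about 3 SD of non-fluorescent compounds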;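 also: AP2 carries R879A mutation and is captured from E. coli lysate; bead-bound FITC arrestin peptide fluorescence measuring arrestin peptide binding to AP2; 0% = DMSO wells and 100% = excess unlabeled arrestin peptide control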). The following applies: FITC arrestin peptide, at 10 µM, stronger effect = higher value, AP2 beta2 appendage fragment, R879A mutant.
The nature of test [12]: cytosolic pH regulators acting via V-ATPase – S. cerevisiae, pHLuorin, HTS validation (AID 504600; in the data active = response above about 15%;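 also: plate controls were DMSO for no effect and reference compound for full effect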). The following applies: V-ATPase proton transport, at 10 µM, stronger effect = higher value.
The subject of test [13] is anti-desmoglein-3 scFv antibody binding to human DSG3. Briefly: blockers of pathogenic pemphigus antibody–desmoglein-3 binding – biochemical, validation compound set, bead-based, flow cytometry, pilot screen (AID 588368;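 active = binding below the plate cutoff, the plate median minus 3 SD, with a reading above zero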;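 also: signal is the median channel fluorescence of bead-bound GFP antibody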). The following applies: Protein G beads, DSG3-Fc, scFv-GFP binding, at 10 µM, stronger effect = lower value.
Test [14] in a line: Nile Red efflux blockade in pump-expressing yeast – validation compound set, multiplex, phenotypic, pilot screen (AID 588506;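 active = efflux inhibition above 0.42, the validation set average plus 4 SD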;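 also: Nile Red retained in cells so higher fluorescence means more efflux inhibition; 0 = negative control wells and 1 = enniatin B 25 µM full block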). The settings on record: S. cerevisiae pump-expressing triplex, Nile Red efflux flow cytometry; at 10 µM; stronger effect = higher value; the pumps come from Candida albicans.
The target of test [15] is ATP-binding cassette sub-family B member 6 (Homo sapiens) (UniProt Q9NP58). Nature of the test: blockers of ABCB6-driven porphyrin uptake – K562-ABCB6 cells, flow cytometry, validation set, pilot screen (AID 588550;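 active = inhibition above the screen-wide mean plus 3 SD, about 51%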;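 also: 0% = DMSO wells and 100% = benzethonium chloride 70 µM positive control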). The settings on record: K562-ABCB6 porphyrin accumulation, 1 h, at 10 µM, stronger effect = higher value.
A short description of test [16]: AML differentiation inducers, ER-HoxA9 marrow cells – cell-based, GFP/MAC1 double positive, flow cytometry, validation set, primary screen (AID 588685;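 active = differentiation response of at least 50%, scaled between solvent and reference control, from cells with both markers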;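 also: compound exposure lasts four days before antibody staining and flow analysis; 0% = DMSO wells and 100% = 5 µM fulvestrant positive control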). The settings on record: stronger effect = higher value, normalized: vehicle 0, fulvestrant 100.

Chain of AP-2 complex subunit beta (Homo sapiens) (P63010 whole entry, looked up, the tested form may be a part, one chain of several): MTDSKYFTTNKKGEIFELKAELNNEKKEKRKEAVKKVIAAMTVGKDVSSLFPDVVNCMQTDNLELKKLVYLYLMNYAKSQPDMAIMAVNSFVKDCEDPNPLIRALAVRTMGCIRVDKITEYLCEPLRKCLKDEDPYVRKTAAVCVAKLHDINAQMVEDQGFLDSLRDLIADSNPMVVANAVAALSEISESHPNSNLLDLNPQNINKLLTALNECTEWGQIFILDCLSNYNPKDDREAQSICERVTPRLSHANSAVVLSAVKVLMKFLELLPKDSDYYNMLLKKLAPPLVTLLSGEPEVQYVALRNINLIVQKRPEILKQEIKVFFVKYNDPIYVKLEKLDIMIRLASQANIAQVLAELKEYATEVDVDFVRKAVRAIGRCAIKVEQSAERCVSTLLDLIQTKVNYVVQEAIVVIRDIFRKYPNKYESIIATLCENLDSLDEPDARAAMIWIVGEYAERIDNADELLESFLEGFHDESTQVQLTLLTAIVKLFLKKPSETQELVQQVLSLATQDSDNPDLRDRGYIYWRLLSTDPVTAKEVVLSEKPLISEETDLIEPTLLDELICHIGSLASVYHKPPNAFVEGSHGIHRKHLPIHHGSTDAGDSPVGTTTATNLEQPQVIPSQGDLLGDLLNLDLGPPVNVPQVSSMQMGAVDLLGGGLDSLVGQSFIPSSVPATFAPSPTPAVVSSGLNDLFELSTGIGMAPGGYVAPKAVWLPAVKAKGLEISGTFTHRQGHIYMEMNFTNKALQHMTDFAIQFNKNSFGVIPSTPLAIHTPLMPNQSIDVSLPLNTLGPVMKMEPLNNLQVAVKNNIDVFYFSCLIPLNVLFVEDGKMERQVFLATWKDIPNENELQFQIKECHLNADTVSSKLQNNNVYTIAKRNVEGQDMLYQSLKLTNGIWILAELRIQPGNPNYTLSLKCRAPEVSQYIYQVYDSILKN
Chain of Beta-adrenergic receptor kinase 1 (Homo sapiens) (P25098 whole entry, looked up): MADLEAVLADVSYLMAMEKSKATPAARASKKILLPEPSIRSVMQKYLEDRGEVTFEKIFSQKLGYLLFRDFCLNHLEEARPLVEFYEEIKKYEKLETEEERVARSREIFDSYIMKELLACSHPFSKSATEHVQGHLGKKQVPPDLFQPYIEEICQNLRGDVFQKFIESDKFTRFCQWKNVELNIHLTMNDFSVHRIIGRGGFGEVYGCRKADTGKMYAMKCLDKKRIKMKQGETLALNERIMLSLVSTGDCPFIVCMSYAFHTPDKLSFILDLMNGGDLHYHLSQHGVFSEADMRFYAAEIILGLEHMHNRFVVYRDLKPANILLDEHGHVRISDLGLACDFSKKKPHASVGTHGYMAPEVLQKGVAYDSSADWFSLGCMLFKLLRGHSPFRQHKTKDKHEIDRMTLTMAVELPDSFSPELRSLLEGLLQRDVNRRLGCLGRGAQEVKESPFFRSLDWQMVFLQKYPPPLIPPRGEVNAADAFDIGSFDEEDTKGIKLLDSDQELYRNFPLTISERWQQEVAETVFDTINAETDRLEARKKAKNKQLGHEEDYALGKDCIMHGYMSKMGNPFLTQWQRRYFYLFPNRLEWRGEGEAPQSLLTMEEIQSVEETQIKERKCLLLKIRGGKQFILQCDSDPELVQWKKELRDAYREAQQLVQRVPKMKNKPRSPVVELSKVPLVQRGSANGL
Chain of Beta-2 adrenergic receptor (Homo sapiens) (P07550 whole entry, looked up): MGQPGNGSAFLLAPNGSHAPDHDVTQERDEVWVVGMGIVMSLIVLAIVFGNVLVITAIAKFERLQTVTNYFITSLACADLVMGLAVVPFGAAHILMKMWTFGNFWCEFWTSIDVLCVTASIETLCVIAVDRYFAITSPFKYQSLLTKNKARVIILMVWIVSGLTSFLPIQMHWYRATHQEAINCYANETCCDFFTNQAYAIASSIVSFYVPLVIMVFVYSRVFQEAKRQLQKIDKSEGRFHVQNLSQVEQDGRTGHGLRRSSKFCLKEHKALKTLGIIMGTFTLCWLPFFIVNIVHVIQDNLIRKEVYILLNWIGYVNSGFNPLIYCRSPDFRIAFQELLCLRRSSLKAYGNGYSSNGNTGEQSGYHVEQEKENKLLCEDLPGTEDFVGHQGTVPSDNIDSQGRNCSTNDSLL
Chain of ATP-binding cassette sub-family B member 6 (Homo sapiens) (Q9NP58 whole entry, looked up): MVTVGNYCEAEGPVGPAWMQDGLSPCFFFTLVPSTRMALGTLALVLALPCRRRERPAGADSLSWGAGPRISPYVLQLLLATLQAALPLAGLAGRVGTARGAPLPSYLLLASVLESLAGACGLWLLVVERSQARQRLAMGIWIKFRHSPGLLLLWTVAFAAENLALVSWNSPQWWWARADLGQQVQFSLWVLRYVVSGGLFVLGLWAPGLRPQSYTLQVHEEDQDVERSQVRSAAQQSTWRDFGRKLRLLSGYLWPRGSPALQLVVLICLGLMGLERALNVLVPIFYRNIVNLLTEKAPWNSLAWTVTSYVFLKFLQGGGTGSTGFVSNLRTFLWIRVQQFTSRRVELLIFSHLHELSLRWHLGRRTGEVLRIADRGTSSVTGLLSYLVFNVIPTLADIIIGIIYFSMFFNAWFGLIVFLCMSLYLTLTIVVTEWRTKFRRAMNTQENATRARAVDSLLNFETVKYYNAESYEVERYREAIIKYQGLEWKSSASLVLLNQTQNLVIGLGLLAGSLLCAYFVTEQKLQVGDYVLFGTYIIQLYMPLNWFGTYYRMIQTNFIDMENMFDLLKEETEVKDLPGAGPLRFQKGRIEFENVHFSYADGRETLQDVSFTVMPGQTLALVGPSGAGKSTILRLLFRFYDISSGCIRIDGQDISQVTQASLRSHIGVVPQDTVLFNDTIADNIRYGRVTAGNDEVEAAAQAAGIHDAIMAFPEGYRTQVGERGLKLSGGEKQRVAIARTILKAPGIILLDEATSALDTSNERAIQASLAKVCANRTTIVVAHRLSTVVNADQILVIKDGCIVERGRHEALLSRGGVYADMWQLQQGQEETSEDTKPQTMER
Chain of Integrin beta-1 (Homo sapiens) + Integrin alpha-4 (Homo sapiens) (P05556 whole entry, looked up): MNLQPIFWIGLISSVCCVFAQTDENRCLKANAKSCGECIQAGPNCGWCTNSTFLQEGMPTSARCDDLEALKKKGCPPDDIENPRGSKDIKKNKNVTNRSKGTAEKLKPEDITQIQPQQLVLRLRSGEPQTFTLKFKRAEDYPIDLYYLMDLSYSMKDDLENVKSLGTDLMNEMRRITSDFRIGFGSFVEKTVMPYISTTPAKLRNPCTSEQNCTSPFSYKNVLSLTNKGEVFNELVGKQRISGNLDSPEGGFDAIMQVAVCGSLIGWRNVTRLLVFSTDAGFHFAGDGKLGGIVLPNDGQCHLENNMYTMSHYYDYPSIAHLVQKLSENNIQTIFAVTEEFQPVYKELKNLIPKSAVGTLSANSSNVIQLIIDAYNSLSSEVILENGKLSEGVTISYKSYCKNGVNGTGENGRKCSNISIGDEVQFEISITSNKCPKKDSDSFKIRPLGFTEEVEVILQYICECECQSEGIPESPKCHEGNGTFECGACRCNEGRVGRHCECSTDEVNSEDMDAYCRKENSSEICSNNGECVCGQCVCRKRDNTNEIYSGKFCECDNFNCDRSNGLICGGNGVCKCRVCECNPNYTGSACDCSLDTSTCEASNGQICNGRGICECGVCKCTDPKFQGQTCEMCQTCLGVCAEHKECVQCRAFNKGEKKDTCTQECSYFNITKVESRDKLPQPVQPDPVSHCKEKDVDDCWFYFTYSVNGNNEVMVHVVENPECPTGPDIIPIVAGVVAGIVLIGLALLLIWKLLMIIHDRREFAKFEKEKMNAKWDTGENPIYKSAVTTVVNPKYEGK
Chain of Integrin beta-1 (Homo sapiens) + Integrin alpha-4 (Homo sapiens) (P13612 whole entry, looked up): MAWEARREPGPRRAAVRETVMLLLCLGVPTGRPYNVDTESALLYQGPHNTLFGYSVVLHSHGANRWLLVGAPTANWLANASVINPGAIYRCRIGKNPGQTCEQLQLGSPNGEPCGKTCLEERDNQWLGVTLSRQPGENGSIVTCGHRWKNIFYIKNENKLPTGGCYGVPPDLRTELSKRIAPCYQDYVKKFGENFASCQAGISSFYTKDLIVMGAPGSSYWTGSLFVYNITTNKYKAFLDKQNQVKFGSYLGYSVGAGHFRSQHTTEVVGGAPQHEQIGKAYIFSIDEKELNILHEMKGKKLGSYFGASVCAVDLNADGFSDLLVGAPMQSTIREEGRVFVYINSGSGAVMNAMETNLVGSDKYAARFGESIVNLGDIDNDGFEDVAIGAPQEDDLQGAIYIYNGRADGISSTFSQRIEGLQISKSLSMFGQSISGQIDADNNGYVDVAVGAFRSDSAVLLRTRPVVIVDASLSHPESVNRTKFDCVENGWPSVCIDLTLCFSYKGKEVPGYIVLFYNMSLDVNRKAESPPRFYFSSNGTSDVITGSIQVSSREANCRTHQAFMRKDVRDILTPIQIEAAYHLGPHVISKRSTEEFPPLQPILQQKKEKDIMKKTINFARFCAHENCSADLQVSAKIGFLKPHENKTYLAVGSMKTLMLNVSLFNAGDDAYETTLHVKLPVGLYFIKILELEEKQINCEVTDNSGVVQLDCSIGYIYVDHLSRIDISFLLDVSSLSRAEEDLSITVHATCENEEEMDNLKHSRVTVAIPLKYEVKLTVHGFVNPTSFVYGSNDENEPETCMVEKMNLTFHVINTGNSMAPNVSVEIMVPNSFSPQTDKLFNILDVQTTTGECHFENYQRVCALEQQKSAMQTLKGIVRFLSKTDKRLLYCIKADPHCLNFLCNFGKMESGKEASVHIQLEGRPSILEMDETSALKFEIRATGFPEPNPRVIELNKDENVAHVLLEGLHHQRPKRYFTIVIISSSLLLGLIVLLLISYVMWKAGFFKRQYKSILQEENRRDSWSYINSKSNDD

For `N/C(=N\OC(=O)/C=C/c1ccccc1)c1ccc(Br)cc1`, in [1], the percent of DMSO control GFP was 103% (inactive). Further, the results for the GFP response vs DMSO in test [2] and in [4] were 106% (inactive) and 101% (inactive), respectively. Moreover, the percent response of DMSO control in test [3] is 107% (inactive). In addition, in [5], the GFP response, % of DMSO is 94.2% (inactive). The double positive events in test [6] was found to be 65%. For the same compound, the vesicle binding response in [6] is 195% (inactive). The inhibition is -3.57% (inactive) in test [7], 40.4% (inactive) in test [11] and 13% (inactive) in [15]. Also, the superoxide response (% of plate) in test [8] is 107% (inactive). For the same compound, the aptamer binding inhibition in test [9] is 3% (inactive). The response is 0.58% (inactive) in test [10] and -3.5% (inactive) in [12]. Further, the binding (% of control) in test [13] was 100% (inactive). In test [14], the efflux inhibition (fraction of control) was -0.01 (inactive). Also, in [16], the differentiation response is -3.67% (inactive).
Turning to `CCOC(=O)n1c(=O)oc2ccccc21`, in test [1], the percent of DMSO control GFP was 97% (inactive). In addition, the GFP response vs DMSO in [2] is 104% (inactive); in test [4] it was 102% (inactive). Further, the percent response of DMSO control in test [3] is 102% (inactive). The GFP response, % of DMSO in [5] was 107% (inactive). Further, the double positive events in [6] stood at 62.5%. Also, the vesicle binding response in [6] is 196% (inactive). The inhibition in [7] is 6.55% (inactive); in test [11], -0.08% (inactive); in test [15], 3% (inactive). Moreover, in test [8], the superoxide response (% of plate) was 105% (inactive). Further, the aptamer binding inhibition in test [9] is 7% (inactive). Besides, the response in test [10] is -19.8% (inactive); in test [12], 10.2% (inactive). Besides, the binding (% of control) in [13] was 107% (inactive). Further, the efflux inhibition (fraction of control) in test [14] was 0.08 (inactive). Moreover, the differentiation response in test [16] was -4.99% (inactive).
Turning to `Cc1ccc(C2CC(=O)C(C=NCCN3CCN(C(=S)Nc4ccccc4)CC3)=C(O)C2)cc1` (stereo not drawn), in test [1], the percent of DMSO control GFP is 103% (inactive). Further, the GFP response vs DMSO was 104% (inactive) in test [2] and 110% (inactive) in test [4]. In addition, the percent response of DMSO control in test [3] was 91.2% (inactive). For the same compound, the GFP response, % of DMSO in test [5] is 107% (inactive). Moreover, the double positive events in [6] turned out to be 60.8%. For the same compound, the vesicle binding response in [6] was 417% (inactive). Also, the inhibition in [7] is -0.27% (inactive); in test [11], -7.49% (inactive); in test [15], 3% (inactive). Besides, the superoxide response (% of plate) in [8] is 104% (inactive). Also, the aptamer binding inhibition in test [9] is 5% (inactive). The response in test [10] was -26.2% (inactive); in [12], -3.06% (inactive). In addition, the binding (% of control) in test [13] was 101% (inactive). The efflux inhibition (fraction of control) in test [14] was 0.5 (active). For the same compound, the differentiation response in [16] was -10.9% (inactive).
`O=C(/C=C/c1ccc(F)cc1)NC(=S)N1CCCCC1c1cccnc1` (stereo not drawn): the percent of DMSO control GFP in test [1] is 103% (inactive). Besides, the GFP response vs DMSO in test [2] was 106% (inactive); in test [4] it was 117% (inactive). Further, the percent response of DMSO control in test [3] is 112% (inactive). Moreover, in [5], the GFP response, % of DMSO is 112% (inactive). In [6], this compound gave a double positive events of 56.7%. In addition, in test [6], the vesicle binding response was 165% (inactive). Besides, the inhibition in test [7] was -3.67% (inactive); in test [11] it was 1.74% (inactive); in test [15], -5% (inactive). Further, the superoxide response (% of plate) in [8] is 92.2% (inactive). Moreover, the aptamer binding inhibition in test [9] is 82% (active). For the same compound, the response in [10] was -15.6% (inactive); in test [12] it was 5.24% (inactive). Moreover, the binding (% of control) in [13] is 104% (inactive). Further, in [14], the efflux inhibition (fraction of control) was -0.13 (inactive). In test [16], the differentiation response was -4.99% (inactive).
